Reference: ChEMBL document CHEMBL4513216, “Probing the Open Global Health Chemical Diversity Library for Multistage-Active Starting Points for Next-Generation Antimalarials” (ACS Infect Dis, 2020)
Hit rate of the full screen: of about 69,000 compounds, about 8,600 (12%) showed an effect of 50% or more. Many of the other results were omitted from the sample, so strong results are more common in it than they were.

system: Plasmodium berghei; test: Screen against P. berghei liver stage (PbLuc), transformed with Luciferase, at 10uM; type: functional, HepG2; settings: tested at 10 uM

SMILES	INHIBITION [%]
O=C1N(Cc2ccncc2)CCC12CCCN(c1ncc(F)cn1)C2 (stereo unspecified)	39.5
Cc1cccc(CN2CCC(c3nnsc3S(C)(=O)=O)CC2)c1	18.9
CC1(C(=O)NCc2cc(F)cc(F)c2)CCOCC1	37.5
CN1CCN(Cc2ccccc2Oc2cncc(C(N)=O)n2)CC1	4.82
CC(C)c1cc(C(=O)N[C@@H]2CC[C@@H](Oc3ccccc3)[C@@H]2O)on1	-10.955
CCc1cc(N(C)Cc2nonc2C)nc(N2CCOCC2)n1	27.7
CC1CCCN(CCNC(=O)c2ccn(-c3ccccc3)n2)C1 (stereo unspecified)	29.4
CC(C)(C)[S+]([O-])CCNC(=O)c1csc(NC2CC2)n1 (stereo unspecified)	-12.1
N#Cc1cccnc1N1CCCN(C(=O)CCn2cncn2)CC1	14.1
Cc1cc(N2CCN(CC(=O)N(C)C)CC2)nc(-c2ccncc2)n1	4.74
Cc1cc(C)n(C2CCCN(C(=O)c3ccc4c(c3)COC4)C2)n1 (stereo unspecified)	15.815
CN1CCCN(C(=O)c2ccnn2-c2ccc3ccccn23)CC1	53.9
CCC(=O)N1CCCC1C(=O)N1CCC(Cc2ccc(F)cc2)CC1 (stereo unspecified)	49.4
O=C(NCc1cccnc1)c1nc2c(s1)CCCN2c1ncccn1	26.3
CCC(C)(C)n1nnnc1C(c1cccs1)N1CCc2ccccc2C1 (stereo unspecified)	51.4
COc1cccc(SCC(=O)N2CCC(N3CCCC(O)C3)CC2)c1 (stereo unspecified)	64.9
CCOC(=O)N1CC(=O)N(Cc2ccc(OC)cc2)CC(O)C1 (stereo unspecified)	68.4
O=C(Cc1noc2ccccc12)N1CCC(Nc2cccnn2)CC1	43.3
Cc1ccc(Oc2ncccc2C(=O)N(C)CC2OCCO2)c(C)c1	-17.2
CN(C)Cc1ccnc(C2CCCN2Cc2cc3ccccc3s2)n1 (stereo unspecified)	19.6
CCOc1ccc(N2CCCN=C2NC(=O)c2cccc(OC)c2)cc1	54.9
O=C(O)c1cc(S(=O)(=O)Nc2cnn(C3CCOCC3)c2)ccc1F	29.3
O=C(NCC(=O)N1CCN(c2ccccc2)CC1)c1sccc1C1CC1	92
COc1ccc(CNC(=O)N2CCc3sccc3C2)cc1O	-45

SMILES	INHIBITION [%]
N#Cc1cccc(S(=O)(=O)Nc2c(F)cccc2N2CCCC2)c1	50.1
O=C(CN1CCCC1Cn1cccn1)NCCOc1cccc(F)c1 (stereo unspecified)	48.4
Cn1ccnc1CNCCNc1ncc(Cl)cc1Cl	1.51
COCCNC(=O)CCN1C(=O)CC2(CCCC2)C1=O	29
COc1cccc(-n2cc3[nH]c(=O)[nH]n3c2=O)c1	3.68
Cc1ccnc(NC(=O)C(C)Cn2cncn2)c1 (stereo unspecified)	28.4
CCOc1ccc(Cl)cc1NC(=O)N1CCC(n2cncn2)CC1	47
COCCN1C(=O)CC[C@@H]2[C@H]1CCN2Cc1cccc(C#N)c1	27.6
COc1cccc(C(=O)N2CCc3c(nc(N)[nH]c3=O)C2)c1OC	-6.91
CSCC[C@H](N)C(=O)NCc1cc2n(n1)CCCN(C(=O)N(C)C)C2	3.19
CCCc1n[nH]c(C2CN(C(=O)CCCn3ccnc3C)CCO2)n1 (stereo unspecified)	87.2
c1cc(-c2ccc3c(c2)C2(CC3)CCN(c3nncs3)CC2)ccn1	15.4
CC(=O)N1CCC(NS(=O)(=O)c2cccnc2)CC1	69.3
c1cncc(CN2CCCC(Nc3ncnc4c3CCNCC4)C2)c1 (stereo unspecified)	20.9
Cc1ccc(N2CCC3(CCN(C(=O)c4ccsc4)C3)CC2)nn1	36.4
CC(C)c1ncc(CN2CCOC(C(=O)Nc3ccccc3)C2)cn1 (stereo unspecified)	6.32
O=C1CCC(CCC(=O)N2CCCC2c2nccs2)=NN1 (stereo unspecified)	27.6
COCCc1noc(CN(C)C2CCCN(c3cccnn3)C2)n1 (stereo unspecified)	9.54
c1cncc(C2COC3(CCN(CC4CC4)CC3)C2)c1 (stereo unspecified)	-18.2
CCc1nccn1C1CCCN(C(=O)c2cncn2-c2ccccc2)C1 (stereo unspecified)	32.45
CC(c1ccco1)N(C)Cc1cc2cc3c(cc2[nH]c1=O)OCO3 (stereo unspecified)	16.9
COc1ccc(OCc2cc(C(=O)N3C[C@@H](C)O[C@@H](C)C3)n[nH]2)c(Cl)c1	44.2
O=C(NC1CCC1)[C@H]1C[C@H]2CN(C(=O)Nc3ccc(F)cc3)C[C@@H]1O2	1.9
Cc1cc(C)n(CCCN(C)c2cc(N(C)C)ncn2)n1	28.2

SMILES	INHIBITION [%]
O=C(c1csc(-c2ncccn2)n1)N1CCCC1Cn1cccn1 (stereo unspecified)	41.5
CSc1ccc(CNC2CCCc3c2cnn3C)cc1 (stereo unspecified)	-46.8
COc1ccc2c(c1)C(=O)CC1(CCN(Cc3ccc(F)cc3)CC1)O2	-0.371
CC(C)CN1CC2(CCN(C(=O)C(O)c3cccc(Cl)c3)CC2)CC1=O (stereo unspecified)	-28.9
COC(=O)[C@@H]1CCCN1C(=O)c1cn(CCCc2ccccc2)nn1	2.4
CNC(=O)NC(=O)CN(Cc1ccc(C#N)cc1)Cc1cccc(F)c1	-0.85
CC(=O)N1CCCC1c1ccc(C(=O)N2CCOCC2)s1 (stereo unspecified)	21.7
Cc1nn(C)c2cn(CC(=O)N3CCN(c4ccccn4)CC3)nc12	30
O=C(COC1CCCC1)NCCc1nc(-c2ccccn2)cs1	30.8
Cc1noc(C)c1C(=O)N1CCCC1c1c(C)nn(C)c1C (stereo unspecified)	-50.5
Fc1cc(CNCCn2cccn2)ccc1-n1cncn1	50.8
CC(C)NC(=O)c1nc(Cn2c(C(F)F)nc3ccccc32)no1	62.4
CC(C)CCn1cc(C(C(=O)O)N2CCC(N3CCSCC3)CC2)cn1 (stereo unspecified)	3.06
Cc1cc2nc(C(C)C)cc(NCCNc3ncccc3C)n2n1	64.2
Cc1cc(NCc2cccnc2)n2nc(C)cc2n1	-10.4
Cc1cc(NC(=O)CCN2CCCC2Cn2cccn2)no1 (stereo unspecified)	31.9
CC(=O)Nc1cccc2c1ccn2CC(=O)NC(C)C	22
CCc1nc(CN2CCCN(c3nn4cc(C)nc4s3)CC2)no1	85.2
N#Cc1ncn(CCS(=O)(=O)c2ccccc2)n1	65.4
CCOCC(=O)Nc1cccc(Oc2ccccn2)c1	-13.4
CCCNC(=O)c1nn(CC)cc1NC(=O)C(C)n1ncc(Cl)c1C (stereo unspecified)	8.49
CCN(Cc1cscn1)CC1(C)Cc2c(N)nc(N)nc2O1 (stereo unspecified)	33.85
O=C(c1cccnc1O)N1CCN(CCc2cccs2)CC1	20.45
